We go through 40 compounds from PubChem BioAssay (NCI).

Compounds without any hit were thinned out: in the full panel of roughly 79,000, 15% have a hit. The source made the active and inactive calls. No stated cut-off is given here; in the data, active means growth inhibition above about 70%; inactive means the rest.

The first assay is described as follows: NCI Yeast Anticancer Drug Screen. Data for the sgs1 mgt1 strain (AID 161).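 Further: 0% = growth of cultures given vehicle only.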 Particulars: S. cerevisiae sgs1 mgt1 strain, at 50.0 µM, hits give high values. A digest of the protocol: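 Percent growth inhibition was derived by comparing compound-exposed mutant yeast with vehicle-exposed cultures. The strain carries alterations in DNA damage repair.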
Turning to `CC12CC3(Nc4ccccc4C3(C)O)OC1(C)c1ccccc1N2` (stereo not given), the growth inhibition is 10.3% (inactive).

For the compound `COC(=O)C(Br)(C(=O)OC)C(c1ccccc1)c1ccccc1`, the growth inhibition was 72.3% (active).

On to `c1ccc(-c2ccc(-c3cc4ccccc4c4ccccc34)cc2)cc1`, for which the growth inhibition is -17.2% (inactive).

For `Nc1nc(C2CCCCC2)cs1`, the growth inhibition is 31.1% (inactive).

Consider `CCCCCCC1NC(CCCCCC)N2C(CCCCCC)N12` (stereo not given), for which the growth inhibition was -2.15% (inactive).

A further assay can be described thus: NCI Yeast Anticancer Drug Screen. Data for the cln2 rad14 strain (AID 165).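 Further: 0% = growth equal to vehicle treated cultures.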 Conditions: S. cerevisiae cln2 rad14 strain, at 50.0 µM, hits give high values. A digest of the protocol: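 Relative to vehicle controls, growth inhibition of compound-treated cln2 rad14 yeast was recorded.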
In the case of `COC(=O)C1C(=O)C2CCC1C(=O)C2C(=O)OC` (stereo not given), the growth inhibition is 4.1% (inactive).

As to `O=C1CCCCCCCCCCOCCCCO1`, the growth inhibition is 24.1% (inactive).

As for `CC(C)c1ccc(/C=C/C(=O)c2ccc([N+](=O)[O-])cc2)cc1`, the growth inhibition is -13.3% (inactive).

In the case of `O=c1ccc2cc3ccoc3c(OCCOCCOCCOCCOc3c4occc4cc4ccc(=O)oc34)c2o1`, the growth inhibition is -17.2% (inactive).

Take `O=C1CSC(c2ccc(Br)cc2)N1c1nncs1` (stereo not given): the growth inhibition was -9.95% (inactive).

Regarding `CCC(C)(C)N`, the growth inhibition is -73.2% (inactive).

Regarding `c1scc2c1COCCOCCOCCOCCOCCOCCOC2`, the growth inhibition was 5.05% (inactive).

With `Brc1c(CCc2ccc3ccccc3c2Br)ccc2ccccc12`, the growth inhibition is -6.75% (inactive).

With `C/C=C(\Cl)C(OC(C)=O)OC(C)=O`, the growth inhibition was -6.8% (inactive).

For the compound `CN(C)CCC(=O)N1CCc2c([nH]c3ccccc23)C1c1cccnc1` (stereo not given), the growth inhibition is 6.55% (inactive).

With `O=C(O)C1CCCCC1C(=O)Nc1ccc(Cl)c(Cl)c1` (stereo not given), the growth inhibition was -4.15% (inactive).

For `CC1(COc2ccccc2)NC(=O)c2ccccc2O1` (stereo not given), the growth inhibition was -46.2% (inactive).

As to `COC(=O)c1ccc(NCC2=CC(=O)c3ccccc3C2=O)cc1`, the growth inhibition was 48.4% (inactive).

`CCOC(=O)c1c(C)nc(C)nc1N`: the growth inhibition is -41.5% (inactive).

For `C/C(=C\CNc1ncnc2c1ncn2C1CCCCO1)COP(=O)(O)O` (stereo not given), the growth inhibition was 22.2% (inactive).

For `O=C(CCN1C(=O)CC1c1ccco1)N1CCOCC1` (stereo not given), the growth inhibition is 13.1% (inactive).

With `COc1cc(C(C)O)c[n+](CCc2c[nH]c3ccccc23)c1` (stereo not given), the growth inhibition is -8.1% (inactive).

Consider `O=C(c1ccc(F)cc1)c1ccc2ccccc2c1C(=O)O`, for which the growth inhibition was 14.3% (inactive).

Consider `O=C(Nc1cccc(Cl)c1)Nc1ccc(Sc2ccc(Cl)cc2)o1`, for which the growth inhibition is 29.9% (inactive).

Consider `c1ccc(C(C2=Nc3cccc4cccc(c34)N2)c2ccccc2)cc1`, for which the growth inhibition is 11.1% (inactive).

Consider `O=C1C2=C(c3ccccc31)C(c1ccccc1Cl)N1C(=O)CCSC1=N2` (stereo not given), for which the growth inhibition was 8.85% (inactive).

Consider `Cc1ccc(NC2=N/C(=C/c3ccco3)C(Cl)=N2)cc1`, for which the growth inhibition was -1.8% (inactive).

As for `c1ccc(C2Nc3ccccc3NC2c2ccccc2)cc1` (stereo not given), the growth inhibition was 20.9% (inactive).

As to `O=C1CC2(CCc3ccccc32)C(=O)N1CN1CCN(c2ccccn2)CC1` (stereo not given), the growth inhibition is -9.15% (inactive).

As to `CC1(C)COC(c2ccccc2Cl)OC1`, the growth inhibition was -24.6% (inactive).

Consider `COc1ccc(C2=NOC3COC4C=CC=CC4OCC23)cc1` (stereo not given), for which the growth inhibition was -17.9% (inactive).

In the case of `Cc1ccc(NC(=O)CC2SC(=Nc3cccc(Cl)c3C)NC2=O)cc1` (stereo not given), the growth inhibition was 28.7% (inactive).

In the case of `CC1(C)CC2=C(Sc3ccccc3N2)C(=O)C1C(=O)C(=O)Nc1cccc([N+](=O)[O-])c1` (stereo not given), the growth inhibition is -35.9% (inactive).

With `Cc1csc(=NCc2cccnc2)n1C`, the growth inhibition is 23.4% (inactive).

For the compound `O=C1Nc2ccccc2C1O` (stereo not given), the growth inhibition is -17.7% (inactive).

For `Cc1c(-c2ccc3c(c2)COC3)sc(N)c1C#N`, the growth inhibition was 24.3% (inactive).

Take `CCc1cc2c(c3c1CCCC3)CC1(Cc3ccc(C(=O)OC)cc3C1)C2` (stereo not given): the growth inhibition is 10.3% (inactive).

With `O=C1NCC/C1=C\c1ccccc1`, the growth inhibition is -8.05% (inactive).

Turning to `CCCNC(=S)/N=C\c1c(O)c2ccccc2oc1=O`, the growth inhibition is -0.45% (inactive).

As for `O=c1[nH]c2c([N+](=O)[O-])cc(Cl)cc2nc1/C=C(\O)c1cccnc1`, the growth inhibition is 36.2% (inactive).

`CC12CC3(Nc4ccccc4C3(C)O)OC1(C)c1ccccc1N2` (stereo not given): the growth inhibition is 1.25% (inactive).

With `COC(=O)C(Br)(C(=O)OC)C(c1ccccc1)c1ccccc1`, the growth inhibition was 26.2% (inactive).

As to `c1ccc(-c2ccc(-c3cc4ccccc4c4ccccc34)cc2)cc1`, the growth inhibition was -5.8% (inactive).

With `Nc1nc(C2CCCCC2)cs1`, the growth inhibition was 16.1% (inactive).

Regarding `CCCCCCC1NC(CCCCCC)N2C(CCCCCC)N12` (stereo not given), the growth inhibition is 0% (inactive).
